FAS TE block: inhibitors of human fatty acid synthase thioesterase domain; P49327; 0.67% of 360,000 active; inhibition, % at 15 µM; recombinant FAS-TE, OMFH fluorogenic substrate, fluorescence endpoint;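 active means compounds whose normalised, plate-corrected inhibition of enzyme fluorescence in the single-dose primary screen is 50% or more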
ADAM10 inh: inhibits human ADAM10. O14672. recombinant ADAM10, EDANS/DABCYL FRET peptide cleavage, 3 h. inhibition, % at 7 µM. 0.62% of 370,000 active. AID 720582;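 active means inhibition above a per-campaign cutoff equal to the mean of compounds falling between control-based bounds plus 3 SD, cut at about 20% in these data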
KLK7 zymogen act: proKLK7 (human) activation, primary screen. P49862. purified proKLK7, EDANS-DABCYL substrate fluorescence; 100% is mature enzyme control, 0% vehicle. activation, % at 7 µM. 0.9% of 370,000 active. AID 652039;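 active means activation above the mean of all tested compounds plus 3 SD, computed per campaign excluding outliers beyond control limits, cut at about 13% in these data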
Target sequence (P49862 whole entry, looked up): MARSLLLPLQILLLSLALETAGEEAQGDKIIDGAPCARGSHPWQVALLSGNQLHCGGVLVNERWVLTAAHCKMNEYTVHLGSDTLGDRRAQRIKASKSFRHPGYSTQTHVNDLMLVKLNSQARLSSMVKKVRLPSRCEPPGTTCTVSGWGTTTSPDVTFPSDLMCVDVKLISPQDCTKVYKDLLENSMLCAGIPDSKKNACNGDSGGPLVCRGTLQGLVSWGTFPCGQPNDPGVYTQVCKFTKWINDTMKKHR
NR3A LBD binder: NR3A (human) ligand-binding domain modulation; NR3A LBD differential scanning fluorimetry, Tm shift; 0% = protein alone, 100% = glycine-bound protein; Tm shift relative to glycine control, % at 25 µM; 2.5% of 340,000 active;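 active means melting temperature shift of at least 10% of the positive control shift, at one fixed dose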
ADAM17 inh: inhibits human ADAM17; recombinant ADAM17, EDANS/DABCYL FRET peptide cleavage; inhibition, % at 6.95 µM; 0.83% of 370,000 active;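 active means inhibition above the mean of compounds lying between control limits plus 3 SD, set per campaign, cut at about 8.5% in these data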
Hits are given with their value. Most compounds without a hit are left out; they make up all but 4.6% or so of the library.

How did CCC[C@@H](/C=C/C(=O)OC(C)(C)C)Sc1ccccc1OC do in these assays?
ADAM10 inh: inactive; KLK7 zymogen act: inactive; ADAM17 inh: inactive

Results for O=C(Nc1cccnc1)Nc1ccc(F)c(Cl)c1 ?
FAS TE block: inactive; ADAM10 inh: inactive; KLK7 zymogen act: inactive; NR3A LBD binder: 25; ADAM17 inh: inactive

What do the screens show for `Nc1[nH]c(C(=O)c2ccccc2)c(-c2ccc(Cl)cc2)c1C(=O)c1c[nH]c2ccccc12`?
ADAM10 inh: inactive; KLK7 zymogen act: inactive; ADAM17 inh: inactive

Results for COc1ccc(CNCC#Cc2cccnc2)c(OC)c1 ?
ADAM10 inh: inactive; KLK7 zymogen act: inactive; ADAM17 inh: inactive

What do the screens show for `Cc1ccccc1C(=O)N[C@H](C(=O)N1CCC[C@H]1C(=O)NCCc1ccccc1Cl)c1ccccc1`?
ADAM10 inh: inactive; KLK7 zymogen act: inactive; ADAM17 inh: inactive

How did CC(C)(C)OC(=O)N1CCC[C@H]1c1nnc(SCC(=O)Nc2ccc(Br)cc2)o1 do in these assays?
FAS TE block: inactive; ADAM10 inh: inactive; KLK7 zymogen act: inactive; NR3A LBD binder: 29.2; ADAM17 inh: inactive

Results for O=[N+]([O-])c1ccc(N=Nc2c(Cl)cc(O)cc2Cl)cc1 ?
FAS TE block: inactive; ADAM10 inh: inactive; KLK7 zymogen act: inactive; NR3A LBD binder: 17.6; ADAM17 inh: inactive

How did CCOC(=O)C1CCN(C(=O)COc2ccc3c(C)cc(=O)oc3c2)CC1 do in these assays?
FAS TE block: inactive; ADAM10 inh: inactive; KLK7 zymogen act: inactive; NR3A LBD binder: inactive; ADAM17 inh: inactive

Results for COc1cc2cc(CN(Cc3nnnn3Cc3ccco3)C3CCCCC3)c(=O)[nH]c2cc1OC ?
FAS TE block: inactive; ADAM10 inh: inactive; KLK7 zymogen act: 13; NR3A LBD binder: inactive; ADAM17 inh: inactive

Results for CC(C)(C)N1Cc2nnn(CC3CCCCC3)c2-c2cc(F)ccc2S1(=O)=O ?
ADAM10 inh: inactive; KLK7 zymogen act: inactive; ADAM17 inh: inactive

Results for Cc1ccc(S(=O)(=O)C2(C(=O)NC3CCCCC3)CC2)cc1 ?
FAS TE block: inactive; ADAM10 inh: inactive; KLK7 zymogen act: inactive; NR3A LBD binder: 26; ADAM17 inh: inactive

Results for Cc1cccc(NC(=O)NN(C(=O)c2ccccc2Cl)C(C)(C)C)c1 ?
ADAM10 inh: inactive; KLK7 zymogen act: inactive; ADAM17 inh: inactive

What do the screens show for `Cc1ccc(-c2cc(-c3nnc4sc(COc5ccccc5)nn34)[nH]n2)cc1`?
ADAM10 inh: inactive; KLK7 zymogen act: inactive; ADAM17 inh: inactive

What do the screens show for `CN(C)c1ccc(/C=N/N2C(=S)SC(C)(C)C2N(O)C(=O)Nc2ccc([N+](=O)[O-])cc2)cc1` (centres undefined)?
FAS TE block: inactive; ADAM10 inh: inactive; KLK7 zymogen act: inactive; NR3A LBD binder: 11; ADAM17 inh: inactive

How did Cc1[nH]n(-c2ccccc2)c(=O)c1/C=C1\C=NN=C1c1ccccc1 do in these assays?
FAS TE block: inactive; ADAM10 inh: inactive; KLK7 zymogen act: inactive; NR3A LBD binder: inactive; ADAM17 inh: inactive

What do the screens show for `CCCCCCc1cc2cc(-c3nnc(-c4ccccc4OC)o3)c(=O)oc2cc1O`?
FAS TE block: inactive; ADAM10 inh: inactive; KLK7 zymogen act: inactive; NR3A LBD binder: 23.8; ADAM17 inh: inactive

Results for Cc1[nH]c2ccccc2c1CCCO ?
ADAM10 inh: inactive; KLK7 zymogen act: inactive; NR3A LBD binder: inactive; ADAM17 inh: inactive

How did CC(=O)Nc1ccc(S(=O)(=O)Nc2nc3ccccc3nc2Nc2ccc(C(=O)O)c(O)c2)cc1 do in these assays?
FAS TE block: inactive; ADAM10 inh: inactive; KLK7 zymogen act: inactive; NR3A LBD binder: 24; ADAM17 inh: inactive

What do the screens show for `CCCn1nc(C(=O)Nc2cc(S(=O)(=O)Nc3ccc(OC)cc3)ccc2O)c2ccccc2c1=O`?
FAS TE block: inactive; ADAM10 inh: inactive; KLK7 zymogen act: inactive; NR3A LBD binder: 27; ADAM17 inh: inactive

What do the screens show for `CCOc1ccccc1NC(=O)NNC(=O)CCn1nc(C)c([N+](=O)[O-])c1C`?
ADAM10 inh: inactive; KLK7 zymogen act: inactive; ADAM17 inh: inactive

Results for O=C(CN1C(=O)C(=O)N(CCC2=CCCCC2)C1=O)c1c[nH]c2ccccc12 ?
FAS TE block: inactive; ADAM10 inh: inactive; KLK7 zymogen act: inactive; NR3A LBD binder: 29.8; ADAM17 inh: inactive

Results for CCC(C)N(C(=O)CN1C(=O)C2CCCCN2C(=O)c2ccccc21)C(C)CC (centres undefined) ?
ADAM10 inh: inactive; KLK7 zymogen act: inactive; ADAM17 inh: inactive

Results for O=[N+]([O-])c1cc(/C=N\O)ccc1Oc1ccc(F)cc1 ?
FAS TE block: inactive; ADAM10 inh: inactive; KLK7 zymogen act: inactive; NR3A LBD binder: 16; ADAM17 inh: inactive

How did COc1ccc(N=C2S/C(=C\c3ccc(N4CCOCC4)o3)C(=O)N2CCc2c[nH]c3ccccc23)cc1 do in these assays?
FAS TE block: inactive

How did Cc1ccccc1CN1CCCCC(NC(=O)Cc2cccs2)C1=O (centres undefined) do in these assays?
ADAM10 inh: inactive; KLK7 zymogen act: inactive; ADAM17 inh: inactive

What do the screens show for `COc1cc2c(cc1NC(=S)Nc1cccc(C(F)(F)F)c1)oc1ccccc12`?
FAS TE block: inactive; ADAM10 inh: inactive; KLK7 zymogen act: inactive; NR3A LBD binder: 29; ADAM17 inh: inactive

Results for CCOC(=O)[C@@]12CN(C(=O)OC(C)(C)C)CC=C1N(Cc1ccc(OC)cc1)C(=O)[C@H]2CC(=O)NCc1cccs1 ?
ADAM10 inh: inactive; KLK7 zymogen act: inactive; ADAM17 inh: inactive

Results for COc1cc2c(cc1NC(=O)Nc1ccccc1)oc1ccccc12 ?
FAS TE block: inactive; ADAM10 inh: inactive; KLK7 zymogen act: inactive; NR3A LBD binder: 16; ADAM17 inh: inactive

How did Fc1ccc(Nc2nc(NCc3ccco3)c3ccccc3n2)cc1 do in these assays?
FAS TE block: inactive; ADAM10 inh: inactive; KLK7 zymogen act: inactive; NR3A LBD binder: 10; ADAM17 inh: inactive

What do the screens show for `CCOC(=O)[C@]12CCCC=C1N(CCCOC)C(=O)[C@@H]2CC(=O)NCC12CC3CC(CC(C3)C1)C2`?
ADAM10 inh: inactive; KLK7 zymogen act: inactive; ADAM17 inh: inactive

How did CCCC(=O)Nc1cccc(NC(=O)c2ccc(C)c([N+](=O)[O-])c2)c1 do in these assays?
FAS TE block: inactive; ADAM10 inh: inactive; KLK7 zymogen act: inactive; NR3A LBD binder: inactive; ADAM17 inh: inactive

Results for C/C(=N\N1CCN(C2c3ccccc3-c3ccccc32)CC1)c1ccncc1 ?
FAS TE block: inactive; ADAM10 inh: inactive; KLK7 zymogen act: inactive; NR3A LBD binder: 15; ADAM17 inh: inactive

Results for Cc1[nH]c2ccccc2c1CC(=O)Nc1ccc(Nc2cccnc2)c(-c2cc(F)cc(F)c2)c1 ?
ADAM10 inh: inactive; KLK7 zymogen act: inactive; ADAM17 inh: inactive

Results for C[C@@H]1CCN(C2CC2)S(=O)(=O)c2c(cccc2N2CCC[C@@H]2CO)O1 ?
ADAM10 inh: inactive; KLK7 zymogen act: inactive; ADAM17 inh: inactive
